Assay results from PubChem BioAssay AID1159580 (chemical genetic matrix, 2015).
Out of some 5,500 compounds screened, about 2,000 (36%) were called active. Inconclusive results (about 18%) are left out. Rule as the data show it: active = normalized growth mostly below about 0.91 (no sharp cut-off); inconclusive = no clear call, values can overlap the other calls; inactive = mostly above about 0.92. This is one part of the list.

Assay: chemical genetic growth profiling, strain panel (AID 1159580);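 also: tested at 20 µM; growth read once vehicle control cultures reached saturation at 30 °C; 1 = growth at the plate median or of vehicle wells; lower values mean less growth of the strain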
Details: S. cerevisiae deletion strains, growth OD

Measured: normalized growth

CCCCC(=O)Oc1ccccc1C(=O)O
inactive: locus YAL021C, strain ccr4, stronger effect = lower value 0.989 | locus YAL026C, strain drs2, stronger effect = lower value 0.991 | locus YAL030W, strain snc1, stronger effect = lower value 0.989 | locus YBL061C, strain skt5, stronger effect = lower value 0.982 | locus YBR009C, strain hhf1, stronger effect = lower value 0.988 | locus YBR023C, strain chs3, stronger effect = lower value 0.993 | locus YBR171W, strain sec66, stronger effect = lower value 0.952 | locus YBR231C, strain swc5, stronger effect = lower value 0.989 | locus YBR279W, strain paf1, stronger effect = lower value 1 | locus YCL011C, strain gbp2, stronger effect = lower value 0.979 | locus YCL016C, strain dcc1, stronger effect = lower value 0.971 | locus YCL061C, strain MRC1, stronger effect = lower value 0.986 | locus YCL069W, strain vba3, stronger effect = lower value 0.996 | locus YCR088W, strain abp1, stronger effect = lower value 0.976 | locus YDL005C, strain med2, stronger effect = lower value 0.938 | locus YDL040C, strain nat1, stronger effect = lower value 0.989 | locus YDR001C, strain nth1, stronger effect = lower value 0.971 | locus YDR069C, strain doa4, stronger effect = lower value 0.986 | locus YDR137W, strain rgp1, stronger effect = lower value 0.963 | locus YDR159W, strain sac3, stronger effect = lower value 0.953 | locus YDR195W, strain ref2 0.981 | locus YDR297W, strain sur2, stronger effect = lower value 0.988 | locus YDR334W, strain swr1, stronger effect = lower value 0.994 | locus YDR335W, strain msn5, stronger effect = lower value 0.98 | locus YDR392W, strain spt3, stronger effect = lower value 0.997 | locus YEL003W, strain gim4, stronger effect = lower value 0.983 | locus YEL037C, strain rad23, stronger effect = lower value 0.984 | locus YEL061C, strain CIN8 (second series), stronger effect = lower value 0.982 | locus YER015W, strain faa2, stronger effect = lower value 0.991 | locus YER016W, strain bim1, stronger effect = lower value 0.977 | locus YER111C, strain swi4, stronger effect = lower value 0.938 | locus YER155C, strain BEM2 (second series), stronger effect = lower value 0.964 | locus YFR010W, strain ubp6, stronger effect = lower value 1 | locus YGL167C, strain pmr1, stronger effect = lower value 0.957 | locus YGL173C, strain kem1, stronger effect = lower value 0.981 | locus YGL227W, strain vid30, stronger effect = lower value 0.965 | locus YGL240W, strain doc1, stronger effect = lower value 0.971 | locus YGL253W, strain hxk2, stronger effect = lower value 0.989 | locus YHR013C, strain ard1, stronger effect = lower value 0.938 | locus YHR027C, strain rpn1, stronger effect = lower value 0.964 | locus YHR030C, strain SLT2, stronger effect = lower value 0.974 | locus YHR079C, strain IRE1, stronger effect = lower value 0.988 | locus YHR142W, strain chs7, stronger effect = lower value 0.962 | locus YJL092W, strain hpr5, stronger effect = lower value 0.971 | locus YJL095W, strain BCK1 (second series), stronger effect = lower value 0.955 | locus YJL095W, strain BCK1, stronger effect = lower value 0.989 | locus YJL115W, strain asf1, stronger effect = lower value 0.971 | locus YJL129C, strain trk1, stronger effect = lower value 0.946 | locus YJL154C, strain vps35, stronger effect = lower value 0.964 | locus YJL164C, strain tpk1, stronger effect = lower value 0.981 | locus YJL166W, strain qcr8, stronger effect = lower value 0.984 | locus YJR066W, strain TOR1, stronger effect = lower value 0.935 | locus YKL160W, strain elf1, stronger effect = lower value 0.962 | locus YKR026C, strain gcn3, stronger effect = lower value 0.986 | locus YKR091W, strain srl3, stronger effect = lower value 0.971 | locus YLL001W, strain dnm1, stronger effect = lower value 0.985 | locus YLL026W, stronger effect = lower value 0.983 | locus YLL041C, strain sdh2, stronger effect = lower value 0.986 | locus YLR027C, strain aat2, stronger effect = lower value 0.973 | locus YLR113W, strain HOG1, stronger effect = lower value 0.944 | locus YLR221C, strain rsa3, stronger effect = lower value 1.01 | locus YLR258W, strain gsy2, stronger effect = lower value 0.983 | locus YLR262C, strain YPT6 (second series), stronger effect = lower value 0.973 | locus YLR320W, strain mms22, stronger effect = lower value 0.996 | locus YLR342W, strain FKS1, stronger effect = lower value 0.979 | locus YLR357W, strain rsc2, stronger effect = lower value 0.96 | locus YLR370C, strain arc18, stronger effect = lower value 0.971 | locus YLR384C, strain iki3, stronger effect = lower value 0.956 | locus YML120C, strain ndi1, stronger effect = lower value 0.994 | locus YMR058W, strain fet3, stronger effect = lower value 0.979 | locus YMR125W, strain sto1, stronger effect = lower value 0.959 | locus YMR129W, stronger effect = lower value 0.98 | locus YMR205C, strain PFK2, stronger effect = lower value 0.981 | locus YMR231W, strain pep5, stronger effect = lower value 0.967 | locus YNL071W, strain lat1, stronger effect = lower value 1 | locus YNL183C, strain NPR1, stronger effect = lower value 0.936 | locus YNL209W, strain ssb2, stronger effect = lower value 0.974 | locus YNL248C, strain rpa49, stronger effect = lower value 0.959 | locus YNL322C, strain KRE1 (second series), stronger effect = lower value 0.944 | locus YNR049C, strain mso1, stronger effect = lower value 0.988 | locus YOR001W, strain rrp6, stronger effect = lower value 1.01 | locus YOR070C, strain gyp1, stronger effect = lower value 0.972 | locus YOR080W, strain dia2, stronger effect = lower value 0.956 | locus YOR083W, strain WHI5, stronger effect = lower value 0.927 | locus YOR106W, strain vam3, stronger effect = lower value 0.972 | locus YOR231W, strain MKK1, stronger effect = lower value 0.966 | locus YOR265W, strain rbl2, stronger effect = lower value 0.99 | locus YOR270C, strain vph1, stronger effect = lower value 0.96 | locus YOR290C, strain snf2, stronger effect = lower value 0.971 | locus YPL051W, strain arl3, stronger effect = lower value 0.994 | locus YPL078C, strain atp4, stronger effect = lower value 0.977 | locus YPL106C, strain sse1, stronger effect = lower value 0.953 | locus YPL240C, strain hsp82, stronger effect = lower value 0.976 | locus YPL256C, strain CLN2, stronger effect = lower value 0.953
